Legend:
Assay type in all cases: functional
[1] = molecular target: Solute carrier family 2, facilitated glucose transporter member 1 (Homo sapiens) (UniProt P11166); assay: ST_JUDE_LEISH: Cytotoxicity at 2uM final concentration against transgenic Leishmania Mexicana promastigotes LmGLUT1 that are glucose transport deficient and complemented with the human glucose transporter GLUT1. Activity is measured by DNA content using SYBR green in vitro
[2] = molecular target: Hexose transporter 1 (Plasmodium falciparum) (UniProt O97467); assay: ST_JUDE_LEISH: Cytotoxicity at 2uM final concentration against transgenic Leishmania Mexicana promastigotes LmPfHT that are glucose transport deficient and complemented with the Plasmodium falciparum hexose transporter. Activity is measured by DNA content using SYBR green in vitro
[3] = molecular target: Glucose transporter (Leishmania mexicana) (UniProt O61059); assay: ST_JUDE_LEISH: Cytotoxicity at 2uM final concentration against transgenic Leishmania Mexicana promastigotes LmGT2 that are glucose transport deficient and complemented with the L. Mexicana glucose transporter 2. Activity is measured by DNA content using SYBR green in vitro

Solute carrier family 2, facilitated glucose transporter member 1 (Homo sapiens), sequence (P11166 whole entry): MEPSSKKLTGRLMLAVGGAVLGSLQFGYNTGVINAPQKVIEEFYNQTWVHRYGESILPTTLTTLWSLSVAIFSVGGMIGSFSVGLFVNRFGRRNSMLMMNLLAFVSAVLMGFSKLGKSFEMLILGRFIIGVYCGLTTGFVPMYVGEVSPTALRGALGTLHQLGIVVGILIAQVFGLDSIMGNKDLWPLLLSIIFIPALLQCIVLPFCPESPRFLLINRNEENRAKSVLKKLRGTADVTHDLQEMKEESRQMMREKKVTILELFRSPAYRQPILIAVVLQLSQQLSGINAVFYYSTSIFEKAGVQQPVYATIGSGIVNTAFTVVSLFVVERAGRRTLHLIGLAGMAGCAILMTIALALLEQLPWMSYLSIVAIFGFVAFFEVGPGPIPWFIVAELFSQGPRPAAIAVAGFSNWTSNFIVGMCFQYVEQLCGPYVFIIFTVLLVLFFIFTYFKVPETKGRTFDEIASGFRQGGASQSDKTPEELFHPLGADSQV

SMILES	inhibition [1] [%]	inhibition [2] [%]	inhibition [3] [%]
Cc1ccc(C)c(S(=O)(=O)Nc2ccc(Br)cc2C(=O)Nc2cccc(C(F)(F)F)c2)c1	0.14	0.63	-1.9
COCCOc1ccc(Nc2nccc(-c3c(-c4cccc(NC(=O)c5c(F)cccc5F)c4)nn4ccccc34)n2)cc1F	7.82	10.9	1.25
CC(C)(CNC(=O)[C@@H]1CCCCN1)c1nc(-c2ccc(Cl)c(O)c2)c(-c2ccncc2)[nH]1	2.07	2.19	1.02
Nc1c(Cl)cc(C(O)CNCCCCCCOCCc2ccc(O)cc2)cc1Cl (stereo not drawn)	-0.61	-1.55	-2.56
CC(C)n1c(CC2CCN(CC3CCN(C(=O)/C=C/c4ccc(Cl)c(Cl)c4)CC3)CC2)nc2ccccc21	-1.74	-2.38	-2.53
CN(C)CCNC(=O)N1CCCN(c2ncnc3cc(-c4ccc(Cl)cc4)sc23)CC1	-0.35	-1.89	0.1
COc1ccc(-c2csc(C(=O)NC3CCC(N4CCC(c5ccccc5C)CC4)CC3)c2)cc1 (stereo not drawn)	3.25	4.24	3.51
COc1cc2nc(NCCc3cccc(Cl)c3)nc(NCc3ccccc3)c2cc1OC	5.15	6.21	1.06
CCn1c(CN2CCC(C)CC2)nc2cc(NC(=O)c3cccs3)ccc21	9.93	9.8	12.5
CC(C)c1ccc(CN2CCC(NC(=O)c3ccc(-c4cccc(F)c4)s3)CC2)cc1	1.18	-0.01	-0.6
Cn1nc(-c2ccccc2F)c2cc(C(=O)Nc3cccnc3)sc21	3.76	2.08	2.9
Oc1ccc(Cl)c2c1C(c1ccccc1)=NCC2	-1.17	-0.25	1.69
Cc1[nH]c(C)c(-c2ccc(-c3ccc(Cl)cc3)nc2)c(=O)c1Cl	0.56	1.71	-0.19
COc1cc2nc(N3CCC(CNC(=O)c4ccc(OC(F)(F)F)cc4)CC3)nc(N)c2cc1OC	-0.03	0.04	0.16
O=c1cc(NCCCNCc2ccc(C(F)(F)F)c(F)c2)[nH]c2ccccc12	0.24	0.58	-0.68
COc1ccc2cc(C(=O)NC3CCC(CCN4CCc5cc(C#N)ccc5C4)CC3)[nH]c2c1 (stereo not drawn)	3.48	0.58	3.6
Cc1cc(OCC2CCCO2)c2cc(NC(=O)C(=O)Nc3ccc4nc(C)cc(OCC5CCCO5)c4c3)ccc2n1 (stereo not drawn)	3.87	3.62	3.37
CCN(CC)CCOC(=O)c1ccc(NC(=O)c2cc(-c3ccc(C)cc3)nc3ccccc23)cc1	1.71	0.95	1.21
COc1ccc(C2CC(=O)C3=C(C2)NC(C)=C(C(=O)OC(C)C)C3c2c(F)cccc2Cl)cc1OC (stereo not drawn)	2.24	0.57	0.75
Cc1ccc(CNC(=O)c2ccc(CN3CCCN(Cc4ccsc4)CC3)cc2)cc1	1.42	0.79	2.87
CN(C)S(=O)(=O)c1cc(-c2ccc3nccc(-c4cccc(S(N)(=O)=O)c4)c3c2)cnc1N	8.3	7.26	7.13
Cc1ccc(NS(=O)(=O)c2cccs2)cc1-c1cccc(C(=O)Nc2ccc(F)cc2)c1	2	3.65	1.16
CCC(CO)NCC(O)Cn1c2ccc(Cl)cc2c2cc(Cl)ccc21 (stereo not drawn)	4.65	5.96	2.18
CCN(CC)c1ccc2nc(N)nc(N)c2c1	8.53	16.5	7.56

SMILES	inhibition [1] [%]	inhibition [2] [%]	inhibition [3] [%]
Cc1cccc2nc(-c3ccc(-c4ccc(NC(=O)CN5CCN(C)CC5)cc4)s3)[nH]c12	-0.59	-1.98	-1.35
COc1cc(OC)cc(-c2nnc(Sc3ccc(C#N)c([N+](=O)[O-])c3)n2C)c1	9.51	6.92	5.47
COc1ccccc1CC1CCCN(C2CCC(NC(=O)c3cc4ccccc4[nH]3)CC2)C1 (stereo not drawn)	0.46	0.32	-0.6
CSc1ccc(CN2CCC(CNC(=O)c3cc(-c4ccccc4F)cs3)C2)cc1 (stereo not drawn)	0.69	-0.86	-3.72
CCN(CC1CCN(CC2(O)CCOCC2)CC1)c1cc(C)nc(Nc2ccc(Cl)cc2)n1	-1.01	0.27	-0.02
CCN1CCN(C(=O)NC(C(=O)N(C)Cc2ccc(-c3ccc(C(F)(F)F)cc3)cc2)c2cccs2)C(=O)C1=O (stereo not drawn)	1.34	0.77	1.3
Cc1cccc2nc(-c3cccc(-c4ccc(NC(=O)c5c[nH]cn5)cc4)c3)[nH]c12	-0.79	-0.73	-1.26
O=C(Cc1cccc(Cl)c1)Nc1ccc(N2CCC(NCc3ccc4ncccc4c3)CC2)cc1	12.6	13.6	8.71
CCOc1ccc(C(=O)Nc2nonc2-c2ccc(OC)c(OC)c2)cc1	-0.49	1.82	0.47
COc1cc(Cc2cnc(N)nc2N)cc(OCCCC(=O)O)c1OC	2.98	1.62	1.78
Cc1ccc(C(O)CNc2ccnc(Nc3cccc(-c4csc(C)n4)c3)n2)cc1 (stereo not drawn)	-0.56	-1.05	-1.54
CS(=O)(=O)N1CC2(CCN(CCC(NC(=S)Nc3ccccc3)c3ccc(Cl)c(Cl)c3)CC2)c2ccccc21 (stereo not drawn)	3.72	1.67	-0.39
N=C(N)NN=Cc1c[nH]c2ccc(-c3ccccc3)cc12	0.57	0.13	1.34
COc1ccccc1NC(=O)CSc1nc2cccnc2n1-c1ccccc1OC	0.89	2.24	0.14
O=S(=O)(Nc1cc2c(cc1O)CCN(C1CCC1)CC2)c1ccc(-c2ccc(F)cc2)cc1	5.67	8.27	3.1
Cc1ccc(Oc2ccc(NC(=O)CNc3ccccc3N3CCCC3=O)cc2)cc1	6	6.14	5.01
C=C(C)COc1ccc(-c2n[nH]c(C(F)(F)F)c2-c2ccccc2OC)c(O)c1	8.67	6.88	6.48
NC1CCN(Cc2ccc(-c3ccc(-c4nc5ccccc5[nH]4)s3)cc2)C1 (stereo not drawn)	3.97	1.77	3.21
COc1ccc2nccc([C@@H](O)CN3CCC(NC(=O)C(c4cc5ccccc5o4)N4CCN(c5ccccc5OC)CC4)CC3)c2c1 (stereo partly drawn)	1.2	0.92	-0.23
Cn1cccc1CCNCc1ccc(-c2cccc(-c3nc4cc(F)ccc4[nH]3)c2)cc1	3.65	3.24	3.01
CCCc1ccc(NC(=O)c2ccc(CN3CCCN(CC4CCCCC4)CC3)cc2)cc1	2.9	7.86	5.46
CC(C)Oc1ccccc1-c1csc(C(=O)NCC2CCN(Cc3ccc(C(C)(C)C)cc3)C2)c1 (stereo not drawn)	0.7	1.62	-2.96
O=C(Cc1ccccc1)NC1(c2ccccc2)CCN(CCc2c[nH]c3ccc(F)cc23)CC1	-0.99	0.25	-0.69
COCCn1c(C)cc(C(=O)CN2C(=O)NC(C)(c3ccc(C(C)(C)C)cc3)C2=O)c1C (stereo not drawn)	-1.09	1.07	1.71

SMILES	inhibition [1] [%]	inhibition [2] [%]	inhibition [3] [%]
CC(CN(C)C)C(=O)Nc1ccc(-c2cccc(-c3nc4cc(C(F)(F)F)ccc4[nH]3)c2)cc1 (stereo not drawn)	1.9	1.89	-2.14
CCCC(C)Nc1nc(C)cc(N[C@@H](CC(C)C)C(=O)NCc2ccc(C)cc2)n1 (stereo partly drawn)	3.04	4.01	0.38
Cn1cc(C(=O)Nc2cccc(-c3cccc(-c4nc5cc(F)ccc5[nH]4)c3)c2)n(C)c1=O	8.03	5.98	5.83
CCOC(=O)Cn1ccc2c(NCc3ccccc3)nc(C)nc21	0.48	1.38	2.53
Oc1cccc(Nc2ccnc3cc(-c4nccs4)ccc23)c1	-0.6	12.9	16.1
COc1ccc(CN(C)CCCc2ccc(NC(=O)c3cccc4c(O)c5ccccc5nc34)cc2)cc1OC	6.56	3.71	1.93
Oc1ccccc1CN1CCC2(CCCN(Cc3ccccc3F)C2)C1 (stereo not drawn)	2.03	-1.06	1.57
c1cn(-c2ccc(CNc3nccc(Nc4ccc(OCCN5CCOCC5)cc4)n3)cc2)cn1	-0.35	-0.43	0.98
COc1ccc2nc(-c3ccccc3)cc(NCCN(C)C)c2c1	8.41	9.21	4.86
COC(=O)[C@@H](NC(=O)[C@H](CC(C)C)Nc1ccc(C#N)c2ccccc12)c1ccc(O)cc1	1.02	0.76	-2.23
CN(C)CCN1CCN(Cc2cccc(-c3csc(-c4nc5ccccc5[nH]4)c3)c2)CC1	0.51	2.44	2.16
COc1cc2nc(N3CCN(C(=O)c4ccco4)CC3)nc(NCc3ccccc3)c2cc1OC	14.9	15.2	11.1
Cc1cc(F)ccc1[C@H]1CNCCN1C(=O)N(C)[C@@H](C)c1cc(C(F)(F)F)cc(C(F)(F)F)c1	-0.55	-0.16	-2.72
Cc1nc(-c2ccc3c(c2)CCN(CCC2CCC(NC(=O)c4cc5cccc(Cl)c5[nH]4)CC2)CC3)no1 (stereo not drawn)	0.58	7.07	6.97
N#Cc1ccc(CN2CCC(Oc3ccc(NC(=O)c4ccsc4)cc3Cl)C2)cc1 (stereo not drawn)	8.19	11.8	8.45
O=C(Nc1cc(Cl)cc(Cl)c1)Nc1ccnc2ccccc12	2.68	2.02	-2.71
COc1cccc(CNc2ncc(-c3ccsc3)c(-c3nccs3)n2)c1	-0.5	0.89	-0.73
OCCc1ccc(Nc2nccc(-c3nnc4ccccn34)n2)cc1	6.85	6.22	6.32
N=C1NC(=N)N(OCCCCCCON2C(=N)NC(=N)NC2C=Cc2ccccc2)C(C=Cc2ccccc2)N1 (stereo not drawn)	1.73	2.16	10.7
Fc1ccccc1C=NNc1ccnc2cc(Cl)ccc12	5.84	7.17	6.07
COc1cc(C(=O)N2N=C(c3c(-c4ccccc4)c4cc(Br)ccc4[nH]c3=O)CC2c2cccc([N+](=O)[O-])c2)cc(OC)c1OC (stereo not drawn)	3.48	3.48	3.79
O=C(Cn1c(CCc2cccc(F)c2F)nc(=O)c2ccccc21)N(Cc1ccc(-c2ccc(C(F)(F)F)cc2)cc1)C1CCN(C2=NCCS2)CC1	3.56	4.28	4.67
COc1ccc2nccc([C@@H](O)CN3CCC(NCc4ccc5cccc(O)c5n4)CC3)c2n1	5.63	11.5	0.77

Source: ChEMBL document CHEMBL3433997, “St. Jude Leishmania screening dataset” (2016)
